# Experimental data from ChEMBL document CHEMBL4513146, “CO-ADD screening of Karazin Kharkiv National University (Ukraine) compounds”.
# Results with a measured potency or affinity are listed apart.
# Experiments:
# Staphylococcus aureus = conditions: Concentration 32 ug.mL-1;; ASSAY_TEST Inhibition of Bacterial Growth; detection method Absorption (OD600); MEDIA CAMHB; plate type 384well; NBS; CORNING #3640; time 18 hr
# Escherichia coli = conditions: Concentration 32 ug.mL-1;; ASSAY_TEST Inhibition of Bacterial Growth; detection method Absorption (OD600); MEDIA CAMHB; plate type 384well; NBS; CORNING #3640; time 18 hr
Compound,Inhibition (Staphylococcus aureus),Inhibition (Escherichia coli)
Cc1cccc(NC(=O)Cn2c(=O)c3nnc(C(C)C)n3c3ccccc32)c1,1.06%,-8.16%
CC(C)CCNC(=O)CSc1nnc2c3cc(-c4ccccc4)nn3ccn12,4.29%,0.66%
Cc1cc(C)cc(Nc2nc(C)cc3nn(CC(=O)Nc4ccc(Cl)cc4)c(=O)n23)c1,-9.56%,0.58%
Cc1nnc2c(S(=O)(=O)N(Cc3cc(F)cc(F)c3)c3cccc(F)c3)cccn12,8.19%,-6.31%
CSc1ccc(CNC(=O)CCc2nnc3c(N4CCCCC4)nc4ccccc4n23)cc1,14.53%,2%
Cc1[nH]c2ccccc2c1C(=O)CSc1nnc2c(=O)n(-c3ccc(Br)cc3)ccn12,-0.76%,-11.28%
COc1cccc(C(=O)CSc2nnc3c(=O)n(-c4ccc(F)cc4)ccn23)c1,4.06%,2.2%
COc1ccc(OC)c(NC(=O)Cn2nc3c4cc(-c5ccc(Cl)cc5)nn4ccn3c2=O)c1,-2.94%,-2.51%
Cc1cccc(CN(c2cc(C)cc(C)c2)S(=O)(=O)c2cccn3c(C)nnc23)c1,6.42%,-0.75%
CC(C)CCn1c(=O)c2ccc(C(=O)NC3CCCCC3)cc2n2c(=S)[nH]nc12,-4.78%,-9.84%
COc1cccc(CN(c2ccc(F)c(F)c2)S(=O)(=O)c2ccc3nncn3c2)c1,-3.79%,-13.18%
Cc1ccc(NC(=O)CSc2nnc3c(=O)n(-c4ccccc4)ccn23)c(C)c1,7.2%,-16.98%
Cc1cc(C)cc(N(Cc2c(F)cccc2Cl)S(=O)(=O)c2cccn3cnnc23)c1,4.69%,-4.41%
O=C(CSc1nnc2c(=O)n(-c3cccc(F)c3)ccn12)NCCc1ccccc1,-2.66%,-10.98%
CCOc1ccc(C(=O)Cn2nc3n(CCC(C)C)c(=O)c4sccc4n3c2=O)cc1,6.67%,3.25%
Cc1ccc(C)c(CN(c2ccc(F)c(F)c2)S(=O)(=O)c2cccn3cnnc23)c1,5.14%,0.2%
COc1cccc(CN(c2ccc(Cl)cc2)S(=O)(=O)c2ccc3nncn3c2)c1,-6.52%,-6.27%
CC(C)(C)OC(=O)CN(c1ccc2c(c1)OCCO2)S(=O)(=O)c1ccc2nncn2c1,6.06%,-4.04%
CSc1ccc(CNC(=O)Cn2nc3c(Oc4ccccc4)nccn3c2=O)cc1,10.07%,1.2%
CCc1ccccc1NC(=O)CSc1nnc2c(=O)n(-c3ccccc3)ccn12,10.95%,-0.17%
CCCN(C)c1nccn2c(=O)n(CC(=O)Nc3cccc(SC)c3)nc12,12.22%,-2.46%
Cc1ccc(NC(=O)Cn2nc3ccc(SC(C)(C)C)nn3c2=O)cc1C,-0.92%,2.46%
O=C(Cn1nc2c3cc(-c4ccc(F)cc4)nn3ccn2c1=O)N1CCN(c2ccccc2F)CC1,-6.33%,3.42%
CC(C)c1ccc(NC(=O)CSc2nnc3c(=O)n(-c4ccccc4)ccn23)cc1,3.45%,-7.12%
O=c1n(Cc2ccc(Cl)cc2)nc2ccc(-c3ccccc3)nn12,3.14%,-1.49%

Compound,Inhibition (Staphylococcus aureus),Inhibition (Escherichia coli)
COc1ccc(Cl)cc1NC(=O)CSc1nnc2c(=O)n(-c3ccc(C)c(C)c3)ccn12,15.8%,-1.54%
Cc1ccc(Cl)cc1NC(=O)Cn1c(=O)c2nnc(C(C)C)n2c2ccccc21,2.92%,-2.02%
Cc1cc(C)cc(Nc2nc(C)cc3nn(CC(=O)Nc4cc(F)ccc4F)c(=O)n23)c1,10.55%,0.49%
COc1ccccc1NC(=O)Cn1nc2n(CCCOC(C)C)c(=O)c3ccccc3n2c1=O,11.96%,2.24%
Cc1ccc(Sc2nccn3c(=O)n(CC(=O)Nc4cc(Cl)ccc4C)nc23)c(C)c1,-0.43%,-11.77%
O=c1c2sccc2n2c(=O)n(Cc3ccccc3F)nc2n1Cc1cccs1,-3.2%,-12.46%
COc1ccc(NC(=O)Cn2c(=O)c3nnc(C(C)C)n3c3ccccc32)cc1,4.5%,-6.7%
Cc1ccc(Oc2nccn3c(=O)n(CC(=O)Nc4ccccc4C(F)(F)F)nc23)cc1,6.18%,0.58%
Cc1ccc(NC(=O)Cn2c(=O)c3nnc(C(C)C)n3c3ccccc32)cc1F,13.81%,1.95%
Cc1cc2nn(CC(=O)Nc3ccccc3F)c(=O)n2c(Nc2ccc(F)c(C)c2)n1,11.73%,-0.72%
CCCCOc1ccc(-c2cc3c4nnc(SCC(=O)Nc5cccc(C)c5C)n4ccn3n2)cc1,-5.45%,-19.34%
CCc1nnc2c(=O)n(CC(=O)Nc3cccc(C#N)c3)c3ccccc3n12,13.48%,1.69%
Cc1ccc(Cl)cc1NC(=O)CSc1nnc2n(CC3CCCO3)c(=O)c3sccc3n12 (stereo not given),8.22%,-0.5%
Cc1cc(C)c(NC(=O)Cn2nc3c4cc(-c5ccc(F)cc5)nn4ccn3c2=O)c(C)c1,12.62%,1.69%
O=C(Cn1nc2c(N3CCOCC3)nc3ccccc3n2c1=O)NCc1ccccc1Cl,-2.26%,-4.63%
Cc1ccc(-n2ccn3c(SCC(N)=O)nnc3c2=O)cc1C,19.3%,0.16%
CC(C)CCn1c(=O)c2ccccc2n2c(=O)n(CC#N)nc12,16.96%,1.73%
O=C(CCc1nnc2c(N3CCCCC3)nc3ccccc3n12)NCc1ccccc1F,5.87%,6.41%
CCc1nnc2c(S(=O)(=O)N(Cc3cccc(F)c3)c3ccc(C)c(C)c3)cccn12,17.57%,2.28%
CCCCOc1ccc(-c2cc3c4nnc(SCC(=O)Nc5ccc(Cl)cc5)n4ccn3n2)cc1,6.59%,-0.55%
O=C(Cn1nc2c(N3CCSCC3)nc3ccccc3n2c1=O)Nc1ccc(Br)cc1,-2.29%,-4.32%
O=C(CSc1nnc2c(=O)n(-c3ccccc3)ccn12)Nc1cc(F)ccc1F,5.32%,-13.66%
COc1ccc(C)cc1NC(=O)Cn1nc2c3cc(-c4ccc(C)c(C)c4)nn3ccn2c1=O,0.65%,-4.8%
COc1cccc(-n2ccn3c(SCc4ccc(C)cc4)nnc3c2=O)c1,8.11%,-4.39%
Cc1ccc(NC(=O)Cn2c(=O)c3nnc(C(C)C)n3c3ccccc32)cc1C,7.95%,6.48%
